Laboratory results: PubChem BioAssay AID729 (The Scripps Research Institute Molecular Screening Center, 2007)
Hit rate of the full screen: of about 97,000 compounds, about 450 (0.46%) were called active. Rule as the data show it: active = activation above about 16%; inactive = the rest. What follows is part of a selection rich in actives, with near analogues and random picks from the rest.

Target: Sphingosine 1-phosphate receptor 2 (Homo sapiens) (UniProt O95136)
Assay: S1P2 receptor agonists, primary screen, cell-based (AID 729);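 also: 0% = vehicle low control and 100% = maximal reference agonist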
Conditions: S1P2-expressing cell line, agonist reporter read-out; at 4.5 µM; stronger effect = higher value

Chain of Sphingosine 1-phosphate receptor 2 (Homo sapiens) (O95136 whole entry, looked up): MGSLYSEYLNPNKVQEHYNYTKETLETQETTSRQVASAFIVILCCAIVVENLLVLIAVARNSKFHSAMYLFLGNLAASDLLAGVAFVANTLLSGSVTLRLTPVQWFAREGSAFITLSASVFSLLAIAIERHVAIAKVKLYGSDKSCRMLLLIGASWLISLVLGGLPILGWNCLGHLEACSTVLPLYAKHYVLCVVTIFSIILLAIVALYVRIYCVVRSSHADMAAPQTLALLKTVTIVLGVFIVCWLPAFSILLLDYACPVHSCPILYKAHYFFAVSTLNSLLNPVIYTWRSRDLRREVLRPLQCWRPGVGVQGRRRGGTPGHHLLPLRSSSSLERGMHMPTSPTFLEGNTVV

Row | Compound | activation
1 | Cc1c(Nc2nc3ccccc3nc2NS(=O)(=O)c2cccs2)c(=O)n(-c2ccccc2)n1C | -4.46% (inactive)
2 | CCOc1ccc(NC(=O)CN(C)CC(=O)Nc2cccc(Cl)c2C)cc1OCC | -8.46% (inactive)
3 | Cc1nnc(SCC(=O)Nc2ncc3c(n2)CC(C)(C)CC3=O)s1 | -4.47% (inactive)
4 | Cc1cc(C)c2nc(NC(=O)c3ccc4c(c3)OCO4)sc2c1 | -8.01% (inactive)
5 | O=S(=O)(NCC1OCCc2ccccc21)c1ccccc1 (stereo unspecified) | 0.09% (inactive)
6 | COc1ccc(N2CCN(C(=O)CCc3nc(-c4ccc(C)cc4)no3)CC2)cc1 | -1.72% (inactive)
7 | CC(C)(C)OC(=O)c1c(N)n(CCCN2CCCC2=O)c2nc3ccccc3nc12 | 0.36% (inactive)
8 | Cc1nn(C)cc1C(=O)NNC(=S)Nc1ccc(Cl)cc1 | -6.95% (inactive)
9 | O=C1CCCC(O)=C1C=NCCc1ccccc1 | 84.1% (active)
10 | COc1ccc(/C=N/Nc2nc3ccccc3o2)cc1OC | 1.35% (inactive)
11 | Cc1nn(CC(=O)Nc2nc3ccccc3s2)c(C)c1[N+](=O)[O-] | -7.14% (inactive)
12 | O=C1/C(=C/c2cccs2)CCc2ccccc21 | -5.98% (inactive)
13 | COC(=O)c1cc2nc(-c3ccccc3)cc(C(F)(F)F)n2n1 | -1.4% (inactive)
14 | CCn1cc(C(=O)NCc2ccc3c(c2)OCO3)c2cc(OC)c(OC)cc2c1=O | 14.1% (inactive)
15 | CCn1c(=N)c(S(=O)(=O)c2ccc(F)cc2)cc2c(=O)n3ccccc3nc21 | 34.3% (active)
16 | CCCn1c(=NC(C)=O)c(C(=O)OCC)cc2c(=O)n3ccccc3nc21 | 14.5% (inactive)
17 | COc1ccc(/C=N/Nc2nc3ccccc3c(=O)[nH]2)cc1 | -4.61% (inactive)
18 | O=C(O)c1ccccc1-c1ccccc1C(=O)Nc1cccc2ccccc12 | -6.33% (inactive)
19 | Cc1nn(Cc2ccc(C(=O)N3N=C(C(F)F)CC3(O)C(F)F)cc2)c(C)c1[N+](=O)[O-] (stereo unspecified) | -4.76% (inactive)
20 | O=C(CCCCCn1c(=O)[nH]c2ccccc2c1=O)NCCc1c[nH]c2ccccc12 | -8.42% (inactive)
21 | Cc1ccc(-n2cc3ccc([N+](=O)[O-])cc3n2)cc1 | -0.28% (inactive)

Row | Compound | activation
22 | CNC(=O)CN1C(=O)c2ccccc2S1(=O)=O | -1.63% (inactive)
23 | Cc1ccc(-c2csc(SCC(=O)Nc3cc(C)on3)n2)cc1 | -3.51% (inactive)
24 | CCOc1ccccc1N(CC(=O)Nc1ccccc1C(=O)OC)S(C)(=O)=O | -7.41% (inactive)
25 | CN(C)c1ccc(/C=C2\NC(=S)N(Cc3ccccc3)C2=O)cc1 | -4.43% (inactive)
26 | N#Cc1c(N)n(CCOC(=O)c2ccc(Cl)cc2)c2nc3ccccc3nc12 | 16.5% (active)
27 | CSc1nc(N)c(C#N)c(-c2ccccc2Cl)c1C#N | -7.07% (inactive)
28 | CSCCC(NC(=O)COc1ccccc1)C(=O)OCC(=O)c1cc2ccccc2o1 (stereo unspecified) | 0.32% (inactive)
29 | CCc1ccc(NC(=O)CN2C(=O)CSC2=O)cc1 | -3.93% (inactive)
30 | CCOc1c(Cl)cc(/C=N/O)cc1OC | -3.93% (inactive)
31 | CC1(C)CC(=O)C(C=NCCC2=CCCCC2)=C(O)C1 | -6.14% (inactive)
32 | Cn1cnc([N+](=O)[O-])c1Nc1ccccc1O | -3.11% (inactive)
33 | CCOc1ccccc1NC(=O)c1cccnc1 | -2.14% (inactive)
34 | CN(C)c1ccnc2sc3c(=O)n(-c4ccc(Cl)cc4)cnc3c12 | -3.21% (inactive)
35 | COc1ccc2c(c1OC)C(=O)N(c1ncn[nH]1)C2 | 16.5% (active)
36 | COc1ccc(NC(=O)C(NC(C)=O)C(=O)NCc2ccccc2Cl)cc1 (stereo unspecified) | -7.51% (inactive)
37 | COc1cccc(N=c2oc3c(C)ncc(CO)c3cc2C(N)=O)c1 | -4.4% (inactive)
38 | CCCCSc1[nH]c(=O)c(C(=O)OCC)cc1C#N | -3.23% (inactive)
39 | COc1ccc(-n2nnnc2SCC(=O)Nc2ccccc2)cc1 | -5.85% (inactive)
40 | CSc1ccccc1-c1nnc(-c2ccc(Cl)cc2)o1 | -1.63% (inactive)
41 | N#Cc1ccc(-c2ccc(Cl)cc2)nc1Oc1ccc(F)cc1 | -3.88% (inactive)
42 | CCC(C)NC(=O)c1c(N)n(/N=C/c2cccs2)c2nc3ccccc3nc12 (stereo unspecified) | 11.4% (inactive)

Row | Compound | activation
43 | O=C1CCCc2nn(-c3ccccc3)nc21 | -3.05% (inactive)
44 | Cc1ccc(CNC(=O)C2CCCN2C(=O)NCc2ccccc2)cc1 (stereo unspecified) | -8.36% (inactive)
45 | O=C(Nc1ccccc1)c1ccc2nsnc2c1 | -2.63% (inactive)
46 | COc1cc2c(cc1OC)C(C(=O)NCc1ccco1)C1c3ccccc3CCN1C2=O (stereo unspecified) | -4.83% (inactive)
47 | O=Cc1c(N2CCN(c3cccc(Cl)c3)CC2)nc2ccccn2c1=O | -4.84% (inactive)
48 | O=c1oc2c(Cl)cc(Cl)cc2cc1-c1nnc(Nc2ccccc2F)s1 | -0.35% (inactive)
49 | CCOC(=O)c1cc(C#N)c(N2CCCCC2)nc1-c1ccccc1 | -3.1% (inactive)
50 | CCNC(=O)NC(=O)C(C)OC(=O)c1cc(S(=O)(=O)N2CCCCCC2)ccc1OC (stereo unspecified) | -4.87% (inactive)
51 | Cc1ccc(/C=N/NC(=O)C2=NNC(c3ccccc3)(c3ccccc3)C2)c(O)c1 | 2.35% (inactive)
52 | C=C(C)Cn1c(N2CCN(CC)CC2)nc2c1c(=O)[nH]c(=O)n2C | -3.08% (inactive)
53 | CCCc1nnc(NC(=O)CN2C(=O)c3ccccc3S2(=O)=O)s1 | -3.54% (inactive)
54 | COc1ccc(SCc2noc(C(=O)NCC3CCCO3)c2C(=O)O)cc1 (stereo unspecified) | -7.32% (inactive)
55 | CCCCNC(=O)CCNC(=O)c1ccc(C(C)(C)C)cc1 | -3.72% (inactive)
56 | CN1CCN(C(=O)Cn2c(C(F)(F)F)nc3ccccc32)CC1 | -7.46% (inactive)
57 | CSc1nc(-c2ccco2)nn1C(=O)CCc1ccccc1 | -4.35% (inactive)
58 | CCN(CC)CCCNC(=O)CCc1ccccc1 | -2.5% (inactive)
59 | Cc1nnc(SC(C)C(=O)Nc2ccc(S(=O)(=O)NC3CCCCC3)cc2)s1 (stereo unspecified) | -4.5% (inactive)
60 | CCn1c(SCC(=O)c2ccc3ccccc3c2)nnc1-c1cccs1 | -3.98% (inactive)
61 | CCC(C)n1c(-c2cc(OC)c(OC)c(OC)c2)nc2nc3ccccc3nc21 (stereo unspecified) | 16.8% (active)
